Results as given in PubChem BioAssay (Tox21).
Results filed as inconclusive are left out. Active and inactive are the calls of the source. Calls come from the whole dose curve.

Key:
[1] = molecular target: Acetylcholinesterase (Homo sapiens) (UniProt P22303); assay: Acetylcholinesterase (AChE) small molecule antagonists: colormetric cell-based qHTS assay (AID 1347395); note: nearly all actives have a fitted effect of over 30% in size
Outline: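 SH-SY5Y cells, plated overnight at 37 C, were exposed to compounds for 30 min at 37 C and 5% CO2. Acetylthiocholine plus DTNB was then added, and thiocholine from endogenous AChE was quantified colorimetrically after 90 min at 37 C.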

[2] = molecular target: Acetylcholinesterase (Homo sapiens) (UniProt P22303); assay: Acetylcholinesterase (AChE) small molecule antagonists: enzyme-based qHTS assay (AID 1347397); conditions: Potency: AChE enzyme activity inhibition; outcome: AChE enzyme activity inhibition; note: nearly all actives have a fitted effect of over 55% in size
Outline: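 Recombinant human AChE, dispensed at 50 mU/mL, was preincubated with Tox21 10K compounds or DMSO vehicle for 30 min at room temperature. DTNB plus acetylthiocholine was then added, and thiocholine was measured colorimetrically after a further 10 min.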

[3] = molecular target: Acetylcholinesterase (Homo sapiens) (UniProt P22303); assay: Acetylcholinesterase (AChE) small molecule antagonists: fluorescence cell-based qHTS assay (AID 1347398); conditions: Potency: AChE activity; outcome: AChE activity; note: nearly all actives have a fitted effect of over 50% in size
Outline: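 Human SH-SY5Y cells were plated overnight at 37 C, exposed to compound for 30 min at 37 C, 5% CO2, then given acetylthiocholine plus Thiolite Green for 40 min at room temperature; thiocholine fluorescence (Ex/Em 490/520 nm) reports endogenous AChE activity.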

[4] = molecular target: Acetylcholinesterase (Homo sapiens) (UniProt P22303); assay: Acetylcholinesterase (AChE) small molecule antagonists: enzyme-based qHTS assay with human liver microsomes (AID 1347399); conditions: Potency: qHTS inhibition; outcome: qHTS inhibition; note: nearly all actives have a fitted effect of over 60% in size
Outline: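 Recombinant human AChE (50 mU/mL in the enzyme mix) and human liver microsomes (0.25 mg/mL final) were preincubated with compound and NADPH (0.25 mg/mL final) for 30 min at 37 C. Acetylthiocholine/DTNB was then added; thiocholine was read colorimetrically after 10 min at room temperature.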

Measured: Potency

Sequence of Acetylcholinesterase (Homo sapiens) (P22303 whole entry, looked up): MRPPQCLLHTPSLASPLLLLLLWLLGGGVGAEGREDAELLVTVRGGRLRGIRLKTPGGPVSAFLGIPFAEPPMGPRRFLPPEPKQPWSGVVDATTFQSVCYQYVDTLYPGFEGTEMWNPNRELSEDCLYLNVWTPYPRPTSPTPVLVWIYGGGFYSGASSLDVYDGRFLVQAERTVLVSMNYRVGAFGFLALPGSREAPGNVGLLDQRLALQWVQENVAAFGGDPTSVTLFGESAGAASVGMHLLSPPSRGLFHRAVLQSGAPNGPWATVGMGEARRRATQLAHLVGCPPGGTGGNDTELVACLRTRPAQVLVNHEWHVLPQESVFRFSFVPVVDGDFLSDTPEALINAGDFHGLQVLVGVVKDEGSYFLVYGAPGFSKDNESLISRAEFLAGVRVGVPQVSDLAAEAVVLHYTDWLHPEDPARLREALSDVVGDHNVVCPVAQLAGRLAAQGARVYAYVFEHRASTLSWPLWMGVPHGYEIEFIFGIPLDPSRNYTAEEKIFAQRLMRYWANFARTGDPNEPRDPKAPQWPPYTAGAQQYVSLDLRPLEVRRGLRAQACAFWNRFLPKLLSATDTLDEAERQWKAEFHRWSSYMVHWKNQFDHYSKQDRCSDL

CCCCCCCCCCCCCCC(=O)O
inactive: all assays above

Nc1c[n+](N2CCOCC2)no1
inactive: all assays above

C[N+]1(CC2COC(c3ccccc3)(C3CCCCC3)O2)CCCCC1 (stereo not given)
inactive: all assays above

O=S(=O)(O)c1ccc2nc(-c3ccccc3)[nH]c2c1
inactive: all assays above

Cc1cc(C)c(C)c(C)c1
inactive: all assays above

CCC(=O)O[C@]1(C(=O)SCF)[C@H](C)C[C@H]2[C@@H]3C[C@H](F)C4=CC(=O)C=C[C@]4(C)[C@@]3(F)[C@@H](O)C[C@@]21C
inactive: all assays above

CN(C)CCN1CCOCC1
inactive: all assays above

O=C(O)CC(C(=O)O)C(CC(=O)O)C(=O)O (stereo not given)
inactive: all assays above

C[C@H](CCC(=O)O)[C@H]1CC[C@H]2[C@@H]3CC[C@@H]4C[C@H](O)CC[C@]4(C)[C@H]3CC[C@]12C
inactive: all assays above

CC(=O)C1C(=O)C=C(C)OC1=O (stereo not given)
inactive: all assays above

C=CC(=O)OCCOC(=O)C=C
inactive: all assays above

Cc1cc(C)n(CO)n1
inactive: all assays above

Nc1cc(Cl)c([N+](=O)[O-])cc1O
inactive: all assays above

O[C@@H](c1cc(C(F)(F)F)nc2c(C(F)(F)F)cccc12)[C@H]1CCCCN1
inactive: all assays above

OCc1cccc(Oc2ccccc2)c1
inactive: all assays above

COc1nccnc1NS(=O)(=O)c1ccc(N)cc1
inactive: all assays above

CCCN1C=CN(C)C1
inactive: all assays above

Cc1ccc(OC(=O)CC(C)C)cc1
inactive: all assays above

O=c1cc(-c2ccc(O)cc2)oc2cc(O)cc(O)c12
inactive: all assays above

O=C(O)c1ccc(OCCN2CCCCC2)cc1
inactive: all assays above

CCCCOc1cc(C(=O)NCCN(CC)CC)c2ccccc2n1
inactive: all assays above

CC1CCC(C(C)CS)CC1S (stereo not given)
inactive: all assays above

CCCCC/C=C/C=C/C=O
inactive: all assays above

CCC(=O)O[C@]1(C(=O)CCl)[C@@H](C)C[C@H]2[C@@H]3CCC4=CC(=O)C=C[C@]4(C)[C@@]3(F)[C@@H](O)C[C@@]21C
inactive: all assays above

COS(=O)(=O)O
inactive: all assays above

Cc1ccc(C(C)C)cc2c(C)ccc1-2
inactive: all assays above

C#CC(O)CCC (stereo not given)
inactive: all assays above

C=C[Si](OC)(OC)OC
inactive: all assays above

CC(CO)Oc1ccccc1 (stereo not given)
inactive: all assays above

CCOC(=O)N1CCC(n2c(=O)[nH]c3cc(Cl)ccc32)CC1
inactive: all assays above

SC1CCCC1
inactive: all assays above

C[C@@H]1CCN(C(=O)[C@H](CCCN=C(N)N)NS(=O)(=O)c2cccc3c2NC[C@H](C)C3)[C@@H](C(=O)O)C1
inactive: all assays above

Nc1c(Cl)cc(Cl)cc1Cl
inactive: all assays above

CC(C)=CCCC(C)CCO (stereo not given)
inactive: all assays above

COc1cc(/C=C/c2ccccc2)oc(=O)c1
inactive: all assays above

CC(C)C(=O)OCc1ccccc1
inactive: all assays above

COC(=O)Nc1nc2ccc(C(=O)c3cccs3)cc2[nH]1
inactive: all assays above

CCCC(=O)C(C)=O
inactive: all assays above

O=Cc1c2ccccc2c(Cl)c2ccccc12
inactive: all assays above

CCC(C)COC(C)=O (stereo not given)
inactive: all assays above
